An excerpt weighted towards active compounds, which were near 12% of everything screened.
Cl transport mod = KCC2 (human) Cl- transport modulation. Q9H2X9. KCC2 cells, thallium flux FluoZin-2 fluorescence. B-score of Tl+ flux slope (higher = more flux/activation; lower = inhibition) at 10 µM. 190,000 tested, 2.2% active. AID 1456;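 active = thallium flux slope and its plate-corrected score both differing from the plate sample mean at a set confidence after two filtering rounds, in either direction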;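 note: slope of fluorescence scaled to starting intensity during 10 to 20 s after thallium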
INS promoter inh = TRM-6 insulin promoter activity inhibition | TRM-6 cells (human fetal islet line), insulin promoter-eGFP reporter, imaging; reporter expression induced with tamoxifen | inhibition, % at 2 µM | 130,000 tested, 0.9% active;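 active = inhibition above the mean plus 3 SD, with well images judged a real hit on visual review, cut at about 60% in these data, passing the limit was not always enough; inconclusive = inhibition over the cutoff but images rejected on review; inactive = inhibition not above the cutoff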
ROMK primary = modulators of human ROMK potassium channel. 130,000 tested, 2% active. AID 1918. Tet-inducible ROMK, thallium flux fluorescence; actives lie on both sides. B-score at 10 µM. P48048;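 active = signal ratio slope over the read window, or its plate-corrected B-score, at least 3 SD from the plate mean, either direction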;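 note: B-score of the F/F0 ratio slope over 7 to 12 s after thallium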
Target sequence (P48048 whole entry, looked up): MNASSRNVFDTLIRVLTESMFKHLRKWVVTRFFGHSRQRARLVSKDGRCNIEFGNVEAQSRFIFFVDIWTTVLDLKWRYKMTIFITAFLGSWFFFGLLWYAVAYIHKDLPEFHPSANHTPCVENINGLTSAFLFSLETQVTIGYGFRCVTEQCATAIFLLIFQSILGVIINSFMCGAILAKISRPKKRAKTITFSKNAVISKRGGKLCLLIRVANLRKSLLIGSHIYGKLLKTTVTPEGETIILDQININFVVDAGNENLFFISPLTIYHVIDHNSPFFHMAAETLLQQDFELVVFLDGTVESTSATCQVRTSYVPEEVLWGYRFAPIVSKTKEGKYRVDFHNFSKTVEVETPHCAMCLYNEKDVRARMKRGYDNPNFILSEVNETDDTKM
WT yeast gro inh = growth inhibition of WT yeast, mitochondrial fusion screen; inhibition, % at 10 µM; 190,000 tested, 2.1% active; mitochondrial fusion phenotypic screen, WT strain; AID 1362; in the data active = inhibition above about 58%; tested in S. cerevisiae
Ins promoter up = MIN6 insulin promoter up-regulation; z-score at 5 µM; MIN6 insulin promoter-GFP reporter, high-content imaging; hits give high values; AID 1625; 190,000 tested, 0.3% active;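 active = z-score above 3 at 5 µM with at least 500 cells counted in the well; inconclusive = wells under 500 cells, flagged as cytotoxic or low count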
L major viab = Leishmania major promastigote growth inhibition; Leishmania major promastigotes, resazurin fluorescence viability; inhibition, % at 10 µM; 200,000 tested, 9% active; in the data active = inhibition above about 50%;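 note: promastigotes grown with compound for 44 hours at 28 °C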
KCC2 sec1 = confirmation of human KCC2 transport modulators | shares compounds with Cl transport mod | HEK293-KCC2, thallium flux, FluoZin2 fluorescence; hits give high values | normalised thallium flux (F/F0 slope) at 10 µM | 3,700 tested, 15% active;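 active = thallium flux slope above the same plate's solvent-only control mean plus 3 SD; inconclusive = the two replicate wells disagree; inactive = no significant difference from solvent-only control wells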
KCC2 bumet counter = thallium flux persisting under bumetanide in KCC2 cells, counter-screen secondary assay; shares compounds with Cl transport mod; HEK293-KCC2 + bumetanide/ouabain, thallium flux FluoZin2; hits give high values; normalized thallium flux at 10 µM; 3,700 tested, 49% active; AID 1714;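 active = thallium entry rate above the same plate's blocked-transporter control wells by more than 3 SD; inconclusive = the two repeat wells disagree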;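 note: raw slope of fluorescence over initial fluorescence between 10 and 20 s after thallium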
KCC2 secondary2 = confirmation of human KCC2 transport modulators; shares compounds with Cl transport mod; HEK293-KCC2, thallium flux FluoZin2 fluorescence; actives lie on both sides; F/F0 rise rate, 10–20 s post-thallium; normalized thallium flux at 10 µM; 3,700 tested, 23% active;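 active = thallium flux slope more than 3 SD above or below the plate's solvent-only control mean, mostly below; inconclusive = the two repeat wells disagreed; inactive = no significant shift from solvent-only controls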
HEK counter1 = acts in parental HEK cells, KCC2 counter-screen. shares compounds with Cl transport mod. HEK293 parental cells, thallium flux FluoZin2, ouabain; baseline-ratio fluorescence slope, 10–20 s after thallium. 3,700 tested, 46% active. thallium flux rate (normalised fluorescence) at 10 µM;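 active = thallium flux rate significantly above the same plate's solvent-only control wells, beyond their mean plus 3 SD; inconclusive = the two replicate wells gave conflicting results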
KCC2 retest ouab = confirmation of human KCC2 modulators with ouabain; AID 1717; shares compounds with Cl transport mod; HEK293-KCC2, thallium flux FluoZin2 fluorescence; bidirectional: low = inhibitor, high = activator; 3,700 tested, 48% active; raw Tl+ flux slope (below DMSO = inhibition, above = activation) at 10 µM;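 active = thallium flux slope beyond 3 SD from same-plate DMSO control mean in most replicates, usually higher, sometimes lower; inconclusive = repeat tests gave conflicting results; inactive = no significant difference from controls in most replicates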;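 note: slope of initial-normalized fluorescence between seconds 10 and 20 after thallium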
HEK293 Tl flux2 = counter-screen for KCC2 modulators: effect in parental HEK293 cells. shares compounds with Cl transport mod. thallium flux FluoZin-2 fluorescence slope. thallium flux slope at 10 µM. 3,700 tested, 33% active;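 active = thallium flux slope above the same plate's solvent-control mean plus 3 SD in both duplicate wells; inconclusive = duplicate wells that disagreed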;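 note: run without ouabain in cells lacking the KCC2 cotransporter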
A number is an active result; i = inactive; ? = inconclusive; nt = no result shown.

SMILES	Cl transport mod	INS promoter inh	ROMK primary	WT yeast gro inh	Ins promoter up	L major viab	KCC2 sec1	KCC2 bumet counter	KCC2 secondary2	HEK counter1	KCC2 retest ouab	HEK293 Tl flux2
S=C(NCc1cccnc1)Nc1ccc(Oc2ccccc2)cc1	-3.9	nt	i	i	i	i	i	i	0.022	i	?	i
COc1ccc(C(C[N+](=O)[O-])c2c(C)[nH]c3ccccc23)cc1OC (stereo not given)	i	nt	i	i	i	i	nt	nt	nt	nt	nt	nt
CCc1ccc(OCc2n[nH]c(=S)n2Cc2ccccc2)cc1	15	i	i	65	i	i	i	0.036	i	0.015	?	0.011
COc1ccc(CC(=O)Nc2cccc(SC)c2)cc1	i	nt	i	i	i	i	nt	nt	nt	nt	nt	nt
O=c1[nH]ncc(N/N=C/c2ccccc2)c1Cl	nt	i	i	i	nt	i	i	0.0056	i	i	i	i
Oc1ccc(-c2csc(NCc3ccco3)n2)cc1	nt	nt	i	i	i	i	i	i	i	0.0056	0.016	i
CCOC(=O)C1=C(CC)Nc2ccccc2N/C1=N\S(=O)(=O)c1cc(Br)ccc1Br	-4	i	i	i	i	i	i	?	0.024	0.0063	0.015	?
O=C(NCc1cccnc1)C1c2ccccc2C(=O)N1C1CCCCCC1 (stereo not given)	-4.5	i	nt	i	i	i	i	i	i	i	i	?
O=C(c1ccco1)N1CCN(C(=O)c2cc3c(=O)oc4ccccc4c3s2)CC1	i	nt	nt	i	i	i	nt	nt	nt	nt	nt	nt
O=C(Nc1nc2c(Br)cc(Br)cc2c(=O)s1)c1ccco1	17	nt	i	nt	i	nt	0.0268	0.03	i	0.0397	0.032	0.0132
COc1ccc(NC(=O)c2nn(C)cc2[N+](=O)[O-])cc1	i	nt	nt	nt	i	nt	nt	nt	nt	nt	nt	nt
CC(C)CC(c1nnnn1Cc1cccs1)N1CCN(c2nc3ccccc3s2)CC1 (stereo not given)	-5.1	i	nt	i	i	98	i	i	?	i	?	i
CCOC(=O)Cn1c(=O)oc2cc(S(=O)(=O)N3CCn4c3nc3ccccc34)ccc21	i	nt	nt	i	i	i	nt	nt	nt	nt	nt	nt
Cc1cccc(NC(=S)NC(=O)c2ccc(Br)o2)c1C	71	nt	i	i	i	i	0.05	0.1	0.054	0.14	0.12	0.057
Cc1ccc(C)c(NC(=S)N/N=C/C(C)c2ccccc2)c1 (stereo not given)	25	i	nt	i	i	i	i	0.024	i	?	?	i
CSc1nnc(C)c(=O)[nH]1	i	i	i	i	nt	i	nt	nt	nt	nt	nt	nt
COc1cc2c(C)nc3c(cnn3-c3ccccc3)c2cc1OC	i	nt	i	i	i	i	nt	nt	nt	nt	nt	nt
Cc1ccc(NC(=S)Nc2nc(CC(=O)Nc3ccccc3)cs2)cc1	i	i	nt	i	nt	i	nt	nt	nt	nt	nt	nt
COc1cccc(OC)c1NC(=O)C1CCCN1C(=O)NCc1ccccc1 (stereo not given)	nt	nt	nt	i	i	i	nt	nt	nt	nt	nt	nt
Cc1ccc(N2CCN(S(=O)(=O)c3ccc(F)c(C)c3)CC2)c(C)c1	nt	i	i	i	i	i	nt	nt	nt	nt	nt	nt
O=C(CN1CCN(S(=O)(=O)c2ccccc2)CC1)Nc1ccc(Cl)c(Cl)c1	i	i	i	i	i	i	nt	nt	nt	nt	nt	nt
CN(C)S(=O)(=O)c1ccc(NC(=O)CSc2ncnc3ccccc23)cc1	-4	nt	nt	i	i	i	i	i	0.026	i	0.015	i
CCN1CCN(CCn2c(=S)[nH]c3ccccc3c2=O)CC1	nt	i	i	i	i	i	nt	nt	nt	nt	nt	nt
Cc1cc(NC(=S)N(CCN2CCCCC2)Cc2ccco2)ccc1Cl	i	nt	i	i	i	i	nt	nt	nt	nt	nt	nt
CC(C)(C)C1CCC(=NNC(=O)c2cc3c(s2)CCCC3)CC1 (stereo not given)	i	i	i	i	i	i	nt	nt	nt	nt	nt	nt
SMILES	Cl transport mod	INS promoter inh	ROMK primary	WT yeast gro inh	Ins promoter up	L major viab	KCC2 sec1	KCC2 bumet counter	KCC2 secondary2	HEK counter1	KCC2 retest ouab	HEK293 Tl flux2
CCCCOc1ccc(-c2c(C#N)c(N)nc(SCC(N)=O)c2C#N)cc1	-6.4	nt	i	i	i	i	i	i	i	i	0.017	?
O=[N+]([O-])c1ccccc1Sc1nccn1Cc1ccccc1	-4.2	nt	nt	i	i	i	i	i	i	?	0.013	i
Oc1c(Cl)cc(Cl)cc1/C=N/NC(=S)NC1CC2C=CC1C2 (stereo not given)	9.2	nt	nt	nt	i	nt	i	0.017	i	0.011	?	i
CCn1nc(C(=O)OCC(=O)c2ccc(F)cc2)c2ccccc2c1=O	-5.4	i	i	i	nt	i	i	i	i	?	?	i
COC(=O)c1sc(NC(=O)c2ccco2)nc1C	i	nt	nt	i	nt	i	nt	nt	nt	nt	nt	nt
CCOC(=O)N1CCC2(CC1)C(C#N)=C(N)Oc1c2sc2nc(C)cc(C)c12	i	i	nt	i	i	i	nt	nt	nt	nt	nt	nt
COc1ccc(NC(=O)CN2CCC(C(N)=O)CC2)cc1	nt	i	i	i	i	i	nt	nt	nt	nt	nt	nt
N#C/C(=C\c1ccc(-c2ccccc2Cl)o1)C(=O)Nc1nc2ccccc2s1	6.8	i	i	i	i	i	i	0.024	i	0.032	0.029	0.034
Brc1ccccc1-c1nnc2sc(Cc3ccccc3)nn12	-4.05	i	nt	i	i	i	i	i	?	?	0.0129	i
Cc1ccccc1Nc1ncc(C#N)c(N)n1	i	nt	nt	nt	i	nt	nt	nt	nt	nt	nt	nt
Oc1ccc(C2Nc3cccc4cccc(c34)N2)c(O)c1	i	i	nt	i	i	i	nt	nt	nt	nt	nt	nt
Cc1cccc(NC(=S)N/N=C/c2ccc3c(c2)OCO3)c1	10	i	i	60	i	i	i	0.015	i	0.028	0.027	?
CN(C)c1ccc(/C=N/n2c(-c3ccccc3Br)n[nH]c2=S)cc1	5.8	nt	i	nt	i	nt	i	0.023	i	0.012	?	i
Cc1ccc(NC(=O)C(=O)NCCN2CCN(C(=S)Nc3ccccc3)CC2)cc1	i	i	nt	i	i	i	nt	nt	nt	nt	nt	nt
CCNC(=S)N=Nc1c(O)n(Cc2ccc(Cl)cc2)c2ccccc12	14	i	i	i	i	i	0.012	0.071	i	0.03	0.041	0.011
COc1ncnc2c1oc1nc(CC(C)C)c3c(c12)CC(C)(C)OC3	i	i	nt	i	i	i	nt	nt	nt	nt	nt	nt
